The values that follow come from PubChem BioAssay (NCATS).

Activity calls are given as the source filed them. The call rests on the fitted dose curve; in most records, active means well fitted activation curve with a large enough effect; inconclusive means small, poorly fitted or top-dose-only effect; inactive means flat fitted curve, though single readings scatter.

The experiment in a line: Confirmation and Secondary Assay for Modulators of Hemoglobin Beta Chain Splicing at IVS2 705 locus (AID 930). The settings on record: HeLa EGFP-705 splicing reporter, GFP fluorescence, 48 h; series mostly up to 46.1 µM. The essentials:
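Fluorescence gain (488 nm laser, 500-520 nm PMT) reflects restored correct splicing of a mutant IVS2-705 intron inside EGFP in stably transfected HeLa cells after 2-day compound treatment.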
`C[C@@]12C(=O)OC(=O)[C@@]1(C)C1CCC2O1`: the outcome was inactive.
Regarding `Cc1cc(O)c2c(c1)C(=O)c1cccc(O)c1C2=O`, the call was inactive.
The same measure for `COc1ccc(C(C)=O)c(O)c1`: “inactive”; for `Cc1ccc(O)c(C(CCN(C(C)C)C(C)C)c2ccccc2)c1` (stereo not given): “inactive”; for `Oc1cc2c(cc1O)C1c3ccc(O)c(O)c3OCC1(O)C2` (stereo not given): “inactive”.
For the molecule `OCC(O)C(O)C(O)CO` (stereo not given), the molecule was classed as inactive.
`c1coc(CNc2ncnc3nc[nH]c23)c1`: the call was inactive.
With `CCCCCCCCCCCC(CC1OC(=O)C1CCCCCC)OC(=O)C(CC(C)C)NC=O` (stereo not given) the entry was “inactive”; with `CC(Cc1ccc(O)c(O)c1)(NN)C(=O)O` (stereo not given), “inactive”; with `CCC(C(=O)O)C1CCC(C)C(C(C)C(O)C(C)C(=O)C(CC)C2OC3(C=CC(O)[C@@]4(CC[C@](C)(C5CC[C@@](O)(CC)C(C)O5)O4)O3)C(C)CC2C)O1` (stereo not given in full), “inactive”.
